Results from publication PMC7862700, “An all-to-all approach to the identification of sequence-specific readers for epigenetic DNA modifications on cytosine”.

Columns and labels:
Experiment in all cases: DAPPL (digital affinity profiling via proximity ligation, sequencing); 10 mM Tris-HCl pH 7.5, 50 mM NaCl, 1 mM DTT, 4% glycerol, room temperature, 30 min; GST-TFs on glutathione beads, 16-mer random dsDNA library, 0.1% formaldehyde crosslink after washing; high values mean tight binding
Conditions in all cases: protein: recombinant; tags: N-terminal GST; dsDNA, one strand shown
EHF = biological target: T1, EHF (Homo sapiens, UniProt Q9NZC4 1-300)
T1 sequence: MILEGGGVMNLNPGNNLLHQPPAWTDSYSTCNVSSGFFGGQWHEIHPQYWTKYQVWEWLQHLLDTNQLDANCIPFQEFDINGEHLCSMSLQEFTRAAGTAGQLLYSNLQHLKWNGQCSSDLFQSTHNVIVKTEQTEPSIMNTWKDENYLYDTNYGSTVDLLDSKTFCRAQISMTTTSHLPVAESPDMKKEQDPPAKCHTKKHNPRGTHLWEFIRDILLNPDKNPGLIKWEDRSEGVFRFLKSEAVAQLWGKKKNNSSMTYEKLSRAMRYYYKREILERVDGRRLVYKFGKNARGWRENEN
Method in brief: (§1)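 GST fusions of human transcription factors were expressed in yeast and captured with glutathione beads. Once given DNA barcodes and pooled alongside a tag-only sample, they were incubated for 30 min at room temperature with 200 nmole of a random double-stranded 16-mer DNA library in Tris/NaCl/DTT/glycerol buffer, then washed, crosslinked (0.1% formaldehyde), proximity-ligated, PCR-amplified and sequenced on an Illumina NextSeq500. The binding signal of each hexamer is its read frequency for a factor divided by its frequency for the tag-only sample.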

ELK3 = biological target: T2, ELK3 (Homo sapiens, UniProt P41970 1-407)
T2 sequence: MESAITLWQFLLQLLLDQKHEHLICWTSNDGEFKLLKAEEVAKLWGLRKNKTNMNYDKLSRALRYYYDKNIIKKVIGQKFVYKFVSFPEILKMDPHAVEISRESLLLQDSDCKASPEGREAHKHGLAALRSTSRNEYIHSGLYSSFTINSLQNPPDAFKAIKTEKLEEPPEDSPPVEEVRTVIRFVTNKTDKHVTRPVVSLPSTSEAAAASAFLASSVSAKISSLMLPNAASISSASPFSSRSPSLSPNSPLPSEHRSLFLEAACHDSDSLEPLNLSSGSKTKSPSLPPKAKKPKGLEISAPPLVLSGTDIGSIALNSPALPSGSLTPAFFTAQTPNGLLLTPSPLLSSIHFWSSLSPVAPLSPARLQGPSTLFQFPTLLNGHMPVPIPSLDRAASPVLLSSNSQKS
Method in brief: as §1

SPIC = biological target: T3, SPIC (Homo sapiens, UniProt Q8N5J4 1-248)
T3 sequence: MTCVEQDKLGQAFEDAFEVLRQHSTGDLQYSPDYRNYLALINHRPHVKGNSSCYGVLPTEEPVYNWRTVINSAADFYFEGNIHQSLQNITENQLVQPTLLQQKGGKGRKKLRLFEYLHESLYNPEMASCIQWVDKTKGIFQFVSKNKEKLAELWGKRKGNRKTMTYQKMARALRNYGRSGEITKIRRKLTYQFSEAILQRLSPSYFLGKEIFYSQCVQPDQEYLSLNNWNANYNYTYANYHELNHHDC
Method in brief: as §1

ELF4 = ELF4 (Homo sapiens, UniProt Q99607 1-663)
Method in brief: as §1

ELF3 = biological target: T4, ELF3 (Homo sapiens, UniProt P78545 1-371)
T4 sequence: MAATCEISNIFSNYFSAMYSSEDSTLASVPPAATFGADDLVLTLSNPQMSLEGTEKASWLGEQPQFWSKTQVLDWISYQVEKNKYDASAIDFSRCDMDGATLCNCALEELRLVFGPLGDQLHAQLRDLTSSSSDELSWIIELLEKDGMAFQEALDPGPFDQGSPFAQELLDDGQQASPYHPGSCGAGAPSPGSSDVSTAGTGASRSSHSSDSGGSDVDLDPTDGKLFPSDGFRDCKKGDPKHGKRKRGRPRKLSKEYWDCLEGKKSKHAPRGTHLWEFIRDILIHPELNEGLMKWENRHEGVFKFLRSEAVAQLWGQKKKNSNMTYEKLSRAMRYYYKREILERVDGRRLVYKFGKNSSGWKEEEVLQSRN
Method in brief: as §1

ETV1 = ETV1 (Homo sapiens, UniProt P50549 1-477)
Method in brief: as §1

ERF = biological target: T5, ERF (Homo sapiens, UniProt P50548 1-548)
T5 sequence: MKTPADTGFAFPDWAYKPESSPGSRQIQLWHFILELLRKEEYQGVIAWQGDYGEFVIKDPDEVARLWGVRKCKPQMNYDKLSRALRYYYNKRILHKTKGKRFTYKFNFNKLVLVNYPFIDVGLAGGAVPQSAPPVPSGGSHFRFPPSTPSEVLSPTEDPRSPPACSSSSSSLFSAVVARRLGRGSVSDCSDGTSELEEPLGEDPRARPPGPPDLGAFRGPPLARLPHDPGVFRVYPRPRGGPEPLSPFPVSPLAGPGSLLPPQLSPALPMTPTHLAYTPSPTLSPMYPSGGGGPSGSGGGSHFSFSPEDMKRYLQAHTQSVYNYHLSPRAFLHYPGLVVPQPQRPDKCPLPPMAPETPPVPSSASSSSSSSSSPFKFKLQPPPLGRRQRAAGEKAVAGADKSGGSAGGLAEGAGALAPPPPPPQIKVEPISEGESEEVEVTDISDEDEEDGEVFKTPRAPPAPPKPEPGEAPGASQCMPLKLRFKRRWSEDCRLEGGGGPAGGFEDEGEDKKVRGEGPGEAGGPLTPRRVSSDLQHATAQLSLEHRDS
Method in brief: as §1

ETV7 = biological target: T6, ETV7 (Homo sapiens, UniProt Q9Y603 1-341)
T6 sequence: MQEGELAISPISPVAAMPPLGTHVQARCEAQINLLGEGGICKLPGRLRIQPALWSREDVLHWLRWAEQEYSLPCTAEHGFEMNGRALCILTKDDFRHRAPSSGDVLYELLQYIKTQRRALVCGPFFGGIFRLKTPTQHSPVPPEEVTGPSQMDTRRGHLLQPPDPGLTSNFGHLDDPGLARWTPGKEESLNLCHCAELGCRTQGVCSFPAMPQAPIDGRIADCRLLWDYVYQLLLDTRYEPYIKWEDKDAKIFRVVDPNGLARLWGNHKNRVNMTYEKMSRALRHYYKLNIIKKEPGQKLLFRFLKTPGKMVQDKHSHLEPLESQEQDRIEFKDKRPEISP
Method in brief: as §1

ELK4 = biological target: T7, ELK4 (Homo sapiens, UniProt P28324-2 1-405)
T7 sequence: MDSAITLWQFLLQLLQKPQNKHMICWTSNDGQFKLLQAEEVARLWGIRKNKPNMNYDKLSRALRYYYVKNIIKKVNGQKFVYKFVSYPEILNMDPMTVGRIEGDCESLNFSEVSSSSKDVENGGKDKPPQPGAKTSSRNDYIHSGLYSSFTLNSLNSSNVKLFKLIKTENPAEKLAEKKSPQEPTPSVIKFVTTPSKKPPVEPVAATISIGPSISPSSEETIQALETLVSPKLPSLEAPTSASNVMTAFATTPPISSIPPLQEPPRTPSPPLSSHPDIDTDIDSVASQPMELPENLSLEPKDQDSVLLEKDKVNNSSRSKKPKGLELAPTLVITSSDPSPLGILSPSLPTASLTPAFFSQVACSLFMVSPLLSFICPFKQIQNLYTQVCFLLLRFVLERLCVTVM
Method in brief: as §1

ETS2 = biological target: T8, ETS2 (Homo sapiens, UniProt P15036 1-469)
T8 sequence: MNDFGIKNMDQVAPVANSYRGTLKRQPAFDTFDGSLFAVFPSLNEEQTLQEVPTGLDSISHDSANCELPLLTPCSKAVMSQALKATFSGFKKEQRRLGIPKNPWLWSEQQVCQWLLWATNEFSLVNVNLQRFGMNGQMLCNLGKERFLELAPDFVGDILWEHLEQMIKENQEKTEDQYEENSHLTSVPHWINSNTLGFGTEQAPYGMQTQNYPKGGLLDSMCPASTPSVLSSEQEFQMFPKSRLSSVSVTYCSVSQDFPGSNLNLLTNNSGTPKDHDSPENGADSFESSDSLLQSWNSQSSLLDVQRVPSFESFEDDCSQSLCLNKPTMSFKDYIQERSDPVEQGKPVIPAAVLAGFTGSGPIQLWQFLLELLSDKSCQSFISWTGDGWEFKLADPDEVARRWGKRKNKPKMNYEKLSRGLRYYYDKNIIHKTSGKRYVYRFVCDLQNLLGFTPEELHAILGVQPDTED
Method in brief: as §1

ETV6 = ETV6 (Homo sapiens, UniProt P41212 1-452)
Method in brief: as §1

Sequence of ETV1 (P50549 whole entry): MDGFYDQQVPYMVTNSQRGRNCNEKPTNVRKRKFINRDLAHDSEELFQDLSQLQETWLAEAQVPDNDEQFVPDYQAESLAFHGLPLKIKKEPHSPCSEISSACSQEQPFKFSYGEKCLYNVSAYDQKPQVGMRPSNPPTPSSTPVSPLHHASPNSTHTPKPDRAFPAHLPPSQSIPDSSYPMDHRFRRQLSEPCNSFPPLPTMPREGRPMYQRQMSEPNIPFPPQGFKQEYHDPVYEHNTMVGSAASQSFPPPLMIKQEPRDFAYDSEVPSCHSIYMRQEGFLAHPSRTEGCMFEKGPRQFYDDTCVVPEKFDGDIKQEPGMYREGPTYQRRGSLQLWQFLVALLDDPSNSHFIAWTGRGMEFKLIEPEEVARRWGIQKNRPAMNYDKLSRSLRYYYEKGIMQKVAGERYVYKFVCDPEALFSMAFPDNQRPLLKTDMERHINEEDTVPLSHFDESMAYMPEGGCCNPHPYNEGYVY
Sequence of ELF4 (Q99607 whole entry): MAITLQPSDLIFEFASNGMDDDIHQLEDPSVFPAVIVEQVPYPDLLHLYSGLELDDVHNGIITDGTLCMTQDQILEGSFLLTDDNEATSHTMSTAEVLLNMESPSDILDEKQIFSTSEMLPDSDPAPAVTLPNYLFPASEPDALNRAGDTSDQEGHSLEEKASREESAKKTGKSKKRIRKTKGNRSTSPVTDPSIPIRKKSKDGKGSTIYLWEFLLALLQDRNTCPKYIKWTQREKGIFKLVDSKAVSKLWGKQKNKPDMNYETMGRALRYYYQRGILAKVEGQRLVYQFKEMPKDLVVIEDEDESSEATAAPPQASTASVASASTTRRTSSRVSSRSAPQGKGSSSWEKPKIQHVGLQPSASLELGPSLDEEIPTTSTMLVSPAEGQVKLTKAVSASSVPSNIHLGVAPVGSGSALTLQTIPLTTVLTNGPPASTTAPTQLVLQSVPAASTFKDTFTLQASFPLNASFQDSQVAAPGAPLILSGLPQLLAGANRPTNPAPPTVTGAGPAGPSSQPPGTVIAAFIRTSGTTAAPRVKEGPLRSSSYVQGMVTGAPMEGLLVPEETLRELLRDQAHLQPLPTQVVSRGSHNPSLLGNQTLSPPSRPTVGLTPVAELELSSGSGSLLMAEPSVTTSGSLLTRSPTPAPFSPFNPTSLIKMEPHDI
Sequence of ETV6 (P41212 whole entry): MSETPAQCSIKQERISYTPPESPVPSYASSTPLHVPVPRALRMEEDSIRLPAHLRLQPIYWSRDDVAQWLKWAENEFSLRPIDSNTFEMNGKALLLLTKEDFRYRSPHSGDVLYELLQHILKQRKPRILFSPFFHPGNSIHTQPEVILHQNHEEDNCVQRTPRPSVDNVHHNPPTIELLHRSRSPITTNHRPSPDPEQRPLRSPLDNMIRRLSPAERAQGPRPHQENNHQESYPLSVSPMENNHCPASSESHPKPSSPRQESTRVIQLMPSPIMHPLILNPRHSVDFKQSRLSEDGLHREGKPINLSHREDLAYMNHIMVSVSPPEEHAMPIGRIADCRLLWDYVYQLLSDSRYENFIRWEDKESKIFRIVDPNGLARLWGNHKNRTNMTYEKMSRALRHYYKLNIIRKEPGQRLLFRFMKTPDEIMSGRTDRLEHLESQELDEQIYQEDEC

Sequence	binding signal (EHF)	binding signal (ELK3)	binding signal (SPIC)	binding signal (ELF4)	binding signal (ELF3)	binding signal (ETV1)	binding signal (ERF)	binding signal (ETV7)	binding signal (ELK4)	binding signal (ETS2)	binding signal (ETV6)
AGATCT	1.04 fold enrichment (6-mer frequency, TF over GST control)	1.07 fold enrichment (6-mer frequency, TF over GST control)	1.07 fold enrichment (6-mer frequency, TF over GST control)	1.01 fold enrichment (6-mer frequency, TF over GST control)	1.09 fold enrichment (6-mer frequency, TF over GST control)	1.1 fold enrichment (6-mer frequency, TF over GST control)	1.05 fold enrichment (6-mer frequency, TF over GST control)	1.05 fold enrichment (6-mer frequency, TF over GST control)			
TAAGGG		1.04 fold enrichment (6-mer frequency, TF over GST control)	1.18 fold enrichment (6-mer frequency, TF over GST control)		1.09 fold enrichment (6-mer frequency, TF over GST control)	1.05 fold enrichment (6-mer frequency, TF over GST control)	1.01 fold enrichment (6-mer frequency, TF over GST control)		1.1 fold enrichment (6-mer frequency, TF over GST control)	1 fold enrichment (6-mer frequency, TF over GST control)	1.01 fold enrichment (6-mer frequency, TF over GST control)
